Only some compounds are listed: those with a hit (about 3.5% of all), similar ones and a draw of the others.
MITF inh: human MITF inhibition, primary screen. AlphaScreen MITF homodimerization, bead proximity signal. inhibition, % at 2.6 µM. 0.91% of 650,000 active. AID 1259374; in the data active = inhibition above about 50%;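 also: 0% = vehicle wells with protein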
FBW7 activator: activators of human E3 ligase FBW7; Q969H0; AlphaScreen FBW7–phospho-cyclin E peptide binding, activator screen; normalized activity (activation), % at 26.1 µM; 0.13% of 650,000 active; AID 1259310; in the data active = normalized activity above about 1.9%;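 also: purified mutant Fbw7 with reduced substrate affinity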
TEAD-YAP block: TEAD-YAP interaction inhibition; inhibition, % at 9.12 µM; HEK-TIYL cells, TEAD-Gal4/YAP UAS-luciferase luminescence; AID 1259422; 1.4% of 640,000 active; in the data active = inhibition above about 32%;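 also: 0% = median of test compound wells and 100% = reference inhibitor wells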
GPR151 ag: activates the human receptor GPR151; AID 1508602; PathHunter beta-arrestin GPR151 cells, luminescence; 1% of 650,000 active; Q8TDV0; activation, % at 11.2 µM; in the data active = activation above about 4.9%;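 also: 0% = median of compound wells and 100% = cells with positive control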
GPR151 conf act: human GPR151 activation, confirmation screen; shares compounds with GPR151 ag; GPR151 PathHunter beta-arrestin cells, luminescence, 90 min; % of EA-reagent control over plate median; activation, % at 11.2 µM; 6,700 tested, under 10 active; AID 1508609;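 active = mean percent activation across replicates above the confirmation screen cutoff of 4.91%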
GPR119 ag: activates human GPR119 in a GPR151 counter-screen; 0.3% of 6,700 active; activation, % at 11.2 µM; GPR119 PathHunter beta-arrestin cells, luminescence, 90 min; 0 = compound-well median, 100 = enzyme-acceptor control; shares compounds with GPR151 ag;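 active = mean percent activation in the counterscreen above 29.09%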;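 also: counterscreen on off-target GPR119 to flag nonselective hits from the GPR151 activator screen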
Target sequence (Q8TDV5 whole entry, looked up): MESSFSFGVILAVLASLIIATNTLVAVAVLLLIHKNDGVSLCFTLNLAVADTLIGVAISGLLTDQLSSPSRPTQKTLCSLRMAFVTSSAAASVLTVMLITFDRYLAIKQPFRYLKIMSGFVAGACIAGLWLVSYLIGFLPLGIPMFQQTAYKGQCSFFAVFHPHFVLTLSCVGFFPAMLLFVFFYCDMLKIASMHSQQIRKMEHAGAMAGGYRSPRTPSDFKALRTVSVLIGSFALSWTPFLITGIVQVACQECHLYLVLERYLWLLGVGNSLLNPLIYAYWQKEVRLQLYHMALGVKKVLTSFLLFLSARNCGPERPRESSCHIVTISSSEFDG
* marks the source's active call; other numbers are inactive results; x = no result shown; ! = a repeat was not active.

SMILES	MITF inh	FBW7 activator	TEAD-YAP block	GPR151 ag	GPR151 conf act	GPR119 ag
O=C(NCc1ccccn1)c1cc2c(ccc3ccccc32)oc1=O	9	0	-11	12*	-1	1
C#CCOc1cc(OC)c(OC)c(OC)c1	8	0	2	5.6*	-1	-5
COc1ccc(CCN2C(=O)NC(NC(C)=O)(C(F)(F)F)C2=O)cc1OC (stereo not drawn)	12	0	3	5.0*	0	-9
CCCCCC(=O)Nc1ccc(N2CCN(CC)CC2)cc1	7	0	-14	11*	0	0
CCCNc1nc(Nc2nc3ccccc3n2C)nc2c1ncn2-c1ccsc1	3	0	8	-1	x	x
S=C1NC2(CCCCC2)N=C1c1ccccc1	-7	0	-11	8.1*	0	9
COc1ccc(CCN2CCC(Nc3nc4ccccc4n3Cc3ccc(F)cc3)CC2)cc1	-3	0	5	9.2*!	2	-1
O=S(=O)(Nc1ccccc1Cl)c1ccc(Cl)cc1	0	0	1	0	x	x
CCOC(=O)Nc1ccc2c(CN(C)CC(=O)Nc3cccc(C)c3C)cc(=O)oc2c1	6	0	-4	0	x	x
COc1ccc(NC(=O)c2cnn3c(C(F)(F)F)cc(-c4ccc(OC)c(OC)c4)nc23)cc1	1	0	4	1	x	x
Cc1cc(Nc2ccc3c(c2)OCO3)nc(Nc2nc3ccccc3n2C)n1	-10	0	0	7.4*	0	-1
COC(=O)Cn1c(C)cc(C)c([N+](=O)[O-])c1=O	3	0	-5	1	x	x
CCN(CC)CCNCC(=O)N1CCCc2ccccc21	20	0	5	8.3*	0	0
CC(C)n1nnnc1C(c1ccccc1F)N1CCN(c2ccccc2)CC1 (stereo not drawn)	-1	0	2	6.0*	0	10
COCCOC(=O)C1=C(N)OC2=C(C(=O)CC(C)(C)C2)C1c1cccnc1 (stereo not drawn)	3	0	1	0	x	x
COc1ccc(C)cc1NC(=O)c1cn(-c2ccc(Cl)cc2)c(=O)c2ccccc12	-15	0	-4	2	x	x
CC(C)N1CCC(N2CCN(Cc3ccc(-c4ccc(Cl)cc4)o3)CC2CCO)CC1 (stereo not drawn)	5	0	-1	6.6*	2	13
Cc1ccc(C(=O)Nc2ccc(Cc3ccncc3)cc2)cc1	-7	0	10	-1	x	x
CCn1c(=O)c2ccccc2n2c(SCC(=O)NC3CCCCC3)nnc12	-5	0	-2	0	x	x
Cc1ccccc1S(=O)(=O)Cc1ccc(C(=O)NC2CCCCC2)o1	6	0	13	7.1*	0	-9
Brc1ccc2c(ccc[n+]2C/C=C/c2ccccc2)c1	-3	0	14	6.2*	1	-7
N#C/C(=C\c1ccc[nH]1)C(=O)N1CCc2ccccc2C1	0	0	-28	5.3*	1	9
Cc1ccc(SCC(=O)Nc2cccc(F)c2)cc1	-10	0	-57	6.4*	-1	-6
Cc1nc2c(-c3ccc(F)cc3)c(C)nn2c(C)c1CC(=O)NC(C)C	1	0	-2	0	x	x
O=C(NNC1CC(c2ccccc2)=NN1C(=O)c1ccccc1)c1ccccc1 (stereo not drawn)	-3	0	3	6.5*	0	3
SMILES	MITF inh	FBW7 activator	TEAD-YAP block	GPR151 ag	GPR151 conf act	GPR119 ag
Cc1cc(C)cc(NC(=O)C2CCN(c3nnc(-n4c(C)ccc4C)s3)CC2)c1	5	0	5	5.5*	0	-10
O=C(O)CN1C(=O)/C(=C/c2ccc(SCc3ccco3)o2)SC1=S	40	-1	2	1	x	x
CCOc1ccc(C)cc1S(=O)(=O)n1cnc2ccccc21	3	0	46*	5.8*	0	-4
CN(C)C(CNC(=S)Nc1cccc(Br)c1)c1cccnc1 (stereo not drawn)	5	0	4	1	x	x
CS(=O)(=O)N(CC(=O)N1CCC(C(N)=O)CC1)c1ccc(Oc2ccccc2)cc1	-2	0	-8	5.0*	-1	-6
Cc1[nH]c2ccccc2c1/C=N/NC(=O)c1ccccc1O	15	0	-10	0	x	x
COc1ccc(-c2cc(-c3cc(OC)ccc3O)[nH]n2)cc1	12	-1	-46	0	x	x
COc1ccc(-c2nc(NC(=O)c3ccc([N+](=O)[O-])o3)sc2C)cc1	-9	0	2	-1	x	x
Cc1cccc(C(=O)Nc2ncc(S(=O)(=O)c3ccc([N+](=O)[O-])cc3)s2)c1	-4	0	-6	4.9*	0	8
Cc1cc(C(=O)N(CC#N)CC#N)ccc1[N+](=O)[O-]	-6	0	-8	7.7*	0	5
CCOc1ccc(-n2c(=S)sc3c(=O)n(-c4ccccc4)c(SCc4nc5ccccc5[nH]4)nc32)cc1	-4	1	2	-3	x	x
CCOc1ccc(NC(=O)COc2ccccc2Br)cc1	-2	0	-7	5.0*	0	9
COc1cc(C(=O)NNC(=O)CCN2CCCCC2)cc(OC)c1OC	-16	0	9	4.9*	-1	-14
CC1CCN(C(=O)CN2C(=O)C(C)(C)Oc3ccc(C(=O)NC4CC4)cc32)CC1	-5	0	11	0	x	x
CCc1ccccc1NC(=O)C(=O)NCCOC	-25	0	8	0	x	x
O=C(NCc1cccnc1)C1CCN(c2ccc(NC3CCN(Cc4ccccc4)CC3)nn2)CC1	-9	0	12	0	x	x
C=CCN1C(=S)NC2CC1(C)Oc1ccccc12 (stereo not drawn)	-12	0	8	0	x	x
CC(=NC1CC(C)(C)NC(C)(C)C1)c1c(C)[nH]n(-c2ccc([N+](=O)[O-])cc2)c1=O	0	0	9	6.3*	-1	-7
FC(F)(F)c1cccc(CNc2ccnc(-c3ccccc3)n2)c1	11	0	37*!	5.0*!	1	-4
N[C@H](C(=O)O)c1cc(O)cc(O)c1	17	0	14	1	x	x
COc1ccccc1OCC(=O)Nc1ccc(S(=O)(=O)NC(C)=O)cc1	0	0	12	16*	-1	-9
COCCN1C(=O)/C(=C/c2ccccc2OC)SC1=S	18	0	3	0	x	x
Cc1cc(OCCNCCO)ccc1C(C)C	4	0	-6	0	x	x
COC(=O)c1c(NC(=O)CCl)sc2c1CCCC2	5	1	27	-1	x	x
